# Measurements published in PubChem BioAssay (Tox21).
# Values joined by “and” are separate entries in the source; they are usually repeats but may differ in a detail not shown here. Identical values can stand only once. Where a structure was tested more than once in an assay, its records may differ in their call. Active and inactive are the calls of the source. A call without a number means that no potency is given here. Unless noted, calls come from the whole dose curve; as a rule, active = well fitted curve in the direction sought with a large enough effect in the repeat runs; inconclusive = weak or mixed curves; inactive = no such curve, though single readings can be large; an effect the other way counts as inactive or inconclusive.
# What was measured:
# [1] = qHTS assay to identify small molecule antagonists of the glucocorticoid receptor (GR) signaling pathway - cell viability counter screen (AID 720693); note: nearly all actives have a fitted effect of over 55% in size
# [2] = qHTS assay for identifying genotoxic compounds that show differential cytotoxicity against isogenic chicken DT40 cell lines with known DNA damage response pathways - wild type cell line (AID 743012); note: nearly all actives have a fitted effect of over 60% in size; note: potency is the fitted concentration of half-maximal effect
# Summary of the method: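 Endpoint: CellTiter-Glo luminescence, 30 min RT. Cells: wild type DT40, 300/well. Exposure: compounds in DMSO, 40 h, 37 C/5% CO2, after ~0.5 h pre-incubation.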
# [3] = qHTS assay for identifying genotoxic compounds that show differential cytotoxicity against isogenic chicken DT40 cell lines with known DNA damage response pathways - Rev3 mutant cell line (AID 743014); note: nearly all actives have a fitted effect of over 55% in size; note: potency is the fitted concentration of half-maximal effect
# [4] = qHTS assay for identifying genotoxic compounds that show differential cytotoxicity against isogenic chicken DT40 cell lines with known DNA damage response pathways - Rad54/Ku70 mutant cell line (AID 743015); note: nearly all actives have a fitted effect of over 60% in size; note: potency is the fitted concentration of half-maximal effect
# [5] = qHTS assay to identify small molecule antagonists of the androgen receptor (AR) signaling pathway - cell viability counter screen (AID 743033; note: nearly all actives have a fitted effect of over 45% in size; note: potency is the fitted concentration of half-maximal effect)
# [6] = molecular target: Androgen receptor (Homo sapiens) (UniProt P10275); test: qHTS assay to identify small molecule antagonists of the androgen receptor (AR) signaling pathway (AID 743035; active = well fitted inhibition curve with a large enough effect in the signal ratio in the repeat runs, not every such curve was filed as active; inconclusive = weak or mixed curves, or effect the other way; inactive = no such curve, though single readings can be large or run the other way; the % refers to the signal ratio; note: potency is the fitted concentration of half-maximal effect)
# Summary of the method: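 R1881 agonist challenge of a HEK293 UAS-beta-lactamase AR reporter line in the presence of compound (16 h, 37C); signal taken as FRET fluorescence after 2 h with LiveBLAzer B/G substrate at room temperature.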
# [7] = molecular target: Androgen receptor (Homo sapiens) (UniProt P10275); test: qHTS assay to identify small molecule agonists of the androgen receptor (AR) signaling pathway (AID 743036; active = well fitted activation curve with a large enough effect in the signal ratio in the repeat runs, with a control signal flat, not every such curve was filed as active; inconclusive = weak or mixed curves, or effect the other way; inactive = no such curve, though single readings can be large or run the other way; the % refers to the signal ratio)
# Summary of the method: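 In this Tox21 qHTS, 2,000 HEK293 AR-bla cells per well were incubated with compounds for 16 h at 37C and 5% CO2. Fluorescence intensity was recorded 2 h after adding LiveBLAzer B/G FRET substrate at room temperature.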
# [8] = molecular target: Androgen receptor (Homo sapiens) (UniProt P10275); test: qHTS assay to identify small molecule agonists of the androgen receptor (AR) signaling pathway using the MDA cell line (AID 743040; note: nearly all actives have a fitted effect of over 20% in size); settings: MDA-kb2 AR-luc cells, MMTV luciferase, 16 h, stronger effect = higher value
# Summary of the method: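 Luciferase read-out, ONE-Glo, 30 min RT. Cells: MDA-kb2 AR-luc, MMTV promoter with AR and GR response elements. Compound exposure 16 h, 37C, 0% CO2, after 5 h pre-incubation. qHTS agonist mode.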
# [9] = qHTS assay to identify small molecule antagonists of the androgen receptor (AR) signaling pathway using the MDA cell line - cell viability counter screen (AID 743041; note: nearly all actives have a fitted effect of over 45% in size)
# Summary of the method: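 Cytotoxicity counter screen: MDA-kb2 AR-luc cells, compound + R1881, 16 h, 37C, 0% CO2; CellTiter-Fluor added at 15.5 h, fluorescence read after 30 min.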
# [10] = molecular target: Androgen receptor (Homo sapiens) (UniProt P10275); test: qHTS assay to identify small molecule antagonists of the androgen receptor (AR) signaling pathway using the MDA cell line (AID 743042; note: nearly all actives have a fitted effect of over 55% in size; note: potency is the fitted concentration of half-maximal effect)
# Summary of the method: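 MDA-kb2 breast carcinoma cells carrying MMTV-luciferase (AR/GR responsive) were co-treated with compounds and the agonist R1881 for 16 h at 37C. Inhibition read as ONE-Glo luminescence; CellTiter-Fluor fluorescence measured in parallel for cytotoxicity.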
# [11] = system: thyroid hormone receptor (rat, GH3 cells); test: qHTS assay to identify small molecule agonists of the thyroid receptor (TR) signaling pathway (AID 743066; calls by dose curve)
# [12] = qHTS assay to identify small molecule antagonists of the estrogen receptor alpha (ER-alpha) signaling pathway - cell viability counter screen (AID 743074; calls by dose curve;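 note: HEK293 cells carrying ER-alpha-UAS-bla reporter stimulated with 17beta-estradiol; nearly all actives have a fitted effect of over 45% in size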)
# [13] = qHTS assay to identify small molecule antagonists of the estrogen receptor alpha (ER-alpha) signaling pathway using the BG1 cell line - cell viability counter screen (AID 743081);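 note: compound given together with 17beta-estradiol as the ER stimulus; nearly all actives have a fitted effect of over 45% in size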
# [14] = molecular target: Aromatase (Homo sapiens) (UniProt P11511); test: qHTS assay to identify aromatase inhibitors (AID 743083); note: nearly all actives have a fitted effect of over 55% in size; note: potency is the fitted concentration of half-maximal effect
# [15] = qHTS assay to identify small molecule antagonists of the thyroid receptor (TR) signaling pathway - cell viability counter screen (AID 743064); note: nearly all actives have a fitted effect of over 50% in size; note: potency is the fitted concentration of half-maximal effect
# Summary of the method: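 Counter screen for cytotoxicity: compound plus T3 (1 nM final) on GH3.TRE-Luc cells, 23.5 h at 37 °C, then fluorescence viability readout with CellTiter-Fluor.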
# [16] = qHTS assay to identify small molecule antagonists of the thyroid receptor (TR) signaling pathway (AID 743065); note: nearly all actives have a fitted effect of over 55% in size; note: potency is the fitted concentration of half-maximal effect
# Summary of the method: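 GH3.TRE-Luc rat pituitary cells (two TREs driving luciferase) were dosed with compound, then stimulated with 1 nM T3 (final) for 23.5 h at 37 C. ONE-Glo luminescence was the read-out, with CellTiter-Fluor fluorescence as the cytotoxicity counter-screen.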
# [17] = molecular target: Estrogen receptor (Homo sapiens) (UniProt P03372); test: qHTS assay to identify small molecule antagonists of the estrogen receptor alpha (ER-alpha) signaling pathway (AID 743069; active = well fitted curve in the direction sought with a large enough effect in the signal ratio in the repeat runs, not every such curve was filed as active; inconclusive = weak or mixed curves, or effect the other way; inactive = no such curve, though single readings can be large or run the other way; the % refers to the signal ratio; note: potency is the fitted concentration of half-maximal effect)
# Summary of the method: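 Beta-lactamase FRET fluorescence is read after 2 hr at room temperature with LiveBLAzer B/G substrate. Before that, ER-alpha-bla HEK293 cells sit 4 hr after plating, then receive compound plus 17beta-estradiol and incubate 18 hr at 37C.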
# [18] = molecular target: Estrogen receptor (Homo sapiens) (UniProt P03372); test: qHTS assay to identify small molecule agonists of the estrogen receptor alpha (ER-alpha) signaling pathway (AID 743075; calls by dose curve;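 note: HEK293 GripTite cells with ER-alpha and UAS-driven beta-lactamase reporter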; note: potency is the fitted concentration of half-maximal effect)
# [19] = qHTS assay to identify small molecule antagonists of the estrogen receptor alpha (ER-alpha) signaling pathway using the BG1 cell line (AID 743080; calls by dose curve;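 note: BG1 cells stimulated with 17beta-estradiol alongside compound; nearly all actives have a fitted effect of over 25% in size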; note: potency is the fitted concentration of half-maximal effect)
# Summary of the method: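 Seeding, 24 h rest, compound transfer from DMSO, 17beta-estradiol addition, 21.5 h incubation, CellTiter-Fluor (30 min, 37 C), then ONE-Glo (30 min, room temperature): this sequence was run on BG1-Luc-4E2 reporter cells.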
# [20] = molecular target: Estrogen receptor (Homo sapiens) (UniProt P03372); test: qHTS assay to identify small molecule agonists of the estrogen receptor alpha (ER-alpha) signaling pathway using the BG1 cell line (AID 743079); settings: BG1Luc4E2 cells, ERE-luciferase agonist, 22 h; activation: at 70.3 µM (top of the series) unless noted; note: nearly all actives have a fitted effect of over 20% in size; note: potency is the fitted concentration of half-maximal effect
# Sequence of Estrogen receptor (Homo sapiens) (P03372 whole entry, looked up): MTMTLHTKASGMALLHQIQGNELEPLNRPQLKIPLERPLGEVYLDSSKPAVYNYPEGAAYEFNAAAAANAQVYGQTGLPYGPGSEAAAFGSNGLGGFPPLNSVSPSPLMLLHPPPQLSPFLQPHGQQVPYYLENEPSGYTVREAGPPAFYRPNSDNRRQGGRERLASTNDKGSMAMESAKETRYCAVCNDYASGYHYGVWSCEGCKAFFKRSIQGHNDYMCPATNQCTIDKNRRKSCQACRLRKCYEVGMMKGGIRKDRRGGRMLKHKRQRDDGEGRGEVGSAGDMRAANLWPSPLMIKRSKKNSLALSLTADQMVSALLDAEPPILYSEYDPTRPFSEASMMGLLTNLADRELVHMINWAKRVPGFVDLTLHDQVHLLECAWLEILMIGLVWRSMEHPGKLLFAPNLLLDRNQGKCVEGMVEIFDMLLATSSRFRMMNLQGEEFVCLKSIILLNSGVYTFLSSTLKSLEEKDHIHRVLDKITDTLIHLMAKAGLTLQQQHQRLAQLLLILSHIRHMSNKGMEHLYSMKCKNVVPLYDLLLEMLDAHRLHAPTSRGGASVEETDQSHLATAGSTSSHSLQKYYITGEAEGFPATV
# Sequence of Androgen receptor (Homo sapiens) (P10275 whole entry, looked up): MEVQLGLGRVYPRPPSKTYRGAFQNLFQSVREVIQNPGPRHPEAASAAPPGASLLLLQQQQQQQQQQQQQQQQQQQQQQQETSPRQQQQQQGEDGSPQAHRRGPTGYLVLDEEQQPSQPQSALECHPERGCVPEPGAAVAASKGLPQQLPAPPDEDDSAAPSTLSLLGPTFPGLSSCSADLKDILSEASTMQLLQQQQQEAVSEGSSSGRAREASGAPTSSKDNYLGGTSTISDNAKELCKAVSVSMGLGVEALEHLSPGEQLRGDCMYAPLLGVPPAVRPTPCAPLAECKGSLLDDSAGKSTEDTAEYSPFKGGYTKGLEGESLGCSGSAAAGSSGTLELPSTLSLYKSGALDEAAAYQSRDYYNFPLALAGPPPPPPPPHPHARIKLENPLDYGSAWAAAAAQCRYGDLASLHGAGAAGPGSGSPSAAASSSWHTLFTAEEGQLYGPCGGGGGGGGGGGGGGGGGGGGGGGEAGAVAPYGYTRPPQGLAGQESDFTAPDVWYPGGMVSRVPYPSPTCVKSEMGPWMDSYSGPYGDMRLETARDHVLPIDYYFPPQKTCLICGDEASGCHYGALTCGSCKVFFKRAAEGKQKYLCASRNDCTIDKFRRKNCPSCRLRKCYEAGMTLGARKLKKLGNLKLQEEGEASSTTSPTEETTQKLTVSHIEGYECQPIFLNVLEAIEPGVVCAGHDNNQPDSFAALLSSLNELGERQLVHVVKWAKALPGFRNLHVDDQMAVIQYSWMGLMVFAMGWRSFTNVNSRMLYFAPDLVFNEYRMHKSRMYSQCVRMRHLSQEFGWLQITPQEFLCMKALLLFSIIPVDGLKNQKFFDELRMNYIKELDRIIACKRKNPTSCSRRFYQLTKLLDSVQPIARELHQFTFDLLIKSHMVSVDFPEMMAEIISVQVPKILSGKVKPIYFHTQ
# Sequence of Aromatase (Homo sapiens) (P11511 whole entry, looked up): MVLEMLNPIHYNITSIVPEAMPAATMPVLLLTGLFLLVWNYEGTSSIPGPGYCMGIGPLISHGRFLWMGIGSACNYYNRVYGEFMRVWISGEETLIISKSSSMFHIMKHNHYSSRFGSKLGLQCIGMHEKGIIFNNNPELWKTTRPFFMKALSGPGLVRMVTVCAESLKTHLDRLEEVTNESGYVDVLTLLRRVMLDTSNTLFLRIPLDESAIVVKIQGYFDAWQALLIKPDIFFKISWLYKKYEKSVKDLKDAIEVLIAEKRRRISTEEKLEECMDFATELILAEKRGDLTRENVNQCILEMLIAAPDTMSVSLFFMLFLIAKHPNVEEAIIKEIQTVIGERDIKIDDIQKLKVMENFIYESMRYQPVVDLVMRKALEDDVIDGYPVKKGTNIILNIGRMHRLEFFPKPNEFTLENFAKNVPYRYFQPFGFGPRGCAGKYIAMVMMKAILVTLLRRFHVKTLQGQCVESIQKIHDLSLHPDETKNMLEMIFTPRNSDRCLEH
smiles,measurement,setting,value
CC(C)=CC1C(C(=O)OCN2C(=O)C3=C(CCCC3)C2=O)C1(C)C (stereo unspecified),Potency,[1],inactive
same,Potency,[2],43.3 µM (active)
same,Potency,[3],inactive
same,Potency,[4],27.3 µM (active)
same,Potency,[5],inactive
same,Potency,[6],43.6 µM (active)
same,Potency,[7],inactive
same,activity change,[8]; at 70.3 µM (top of the series),7.43% (inactive) and -10.5% (inactive)
same,Potency,[9],inactive
same,Potency,[10],inactive
same,Potency,[11],inactive
same,Potency,[12],inactive
same,Potency,[13],inactive
same,Potency,[14],inactive
N#Cc1nn(-c2c(Cl)cc(C(F)(F)F)cc2Cl)c(N)c1S(=O)C(F)(F)F (stereo unspecified),Potency,[1],inactive
same,Potency,[2],8.41 µM (active) and 2.75 µM (active)
same,Potency,[3],10.6 µM (active) and 3.88 µM (active)
same,Potency,[4],9.44 µM (active) and 1.94 µM (active)
same,Potency,[5],15.6 µM (active)
same,Potency,[6],23.9 µM (active)
same,Potency,[7],inactive
same,activity change,[8]; at 70.3 µM (top of the series),-9.74% (inactive)
same,activity change,[8]; at 95 µM (top of the series),-12% (inactive)
same,Potency,[10],17.3 µM (active)
same,Potency,[15],29.8 µM (active) and 61.5 µM (active)
same,Potency,[16],26.6 µM (active) and 19.4 µM (active)
same,Potency,[11],inactive
same,Potency,[17],17.5 µM [inconclusive] (active)
same,Potency,[12],inactive
same,Potency,[18],inactive
same,Potency,[19],7.5 µM (active) and 24.5 µM (active)
same,Potency,[13],inactive
same,Potency,[14],33.5 µM (active) and 19.4 µM (active)
CCCCOC(=O)COC(=O)c1ccccc1C(=O)OCCCC,Potency,[1],inactive
same,Potency,[2],inactive
same,Potency,[3],inactive
same,Potency,[4],inactive
same,Potency,[5],inactive
same,Potency,[9],inactive
same,Potency,[15],inactive
same,Potency,[16],inactive
same,Potency,[11],inactive
same,Potency,[17],inactive
same,Potency,[12],inactive
same,Potency,[18],inactive
same,Potency,[20],inactive
same,Potency,[19],inactive
same,Potency,[13],inactive
same,Potency,[14],inactive
CN(C)P(=O)(N(C)C)N(C)C,Potency,[1],inactive
same,Potency,[2],inactive
same,Potency,[3],inactive
same,Potency,[4],inactive
same,Potency,[5],inactive
same,Potency,[9],inactive
same,Potency,[15],inactive
same,Potency,[16],inactive
same,Potency,[11],inactive
same,Potency,[17],inactive
same,Potency,[12],inactive
same,Potency,[18],inactive
same,Potency,[20],inactive
same,Potency,[19],inactive
same,Potency,[13],inactive
same,Potency,[14],inactive
O=NN(c1ccccc1)c1ccccc1,Potency,[1],inactive
same,Potency,[2],inactive
same,Potency,[3],inactive
same,Potency,[4],inactive
same,Potency,[5],inactive
same,Potency,[9],inactive
same,Potency,[15],inactive
same,Potency,[16],inactive
same,Potency,[11],inactive
same,Potency,[17],inactive
same,Potency,[12],inactive
same,Potency,[18],53.7 µM [inconclusive] (active) and inactive
same,Potency,[20],47.4 µM (active)
same,Potency,[19],inactive
same,Potency,[13],inactive
same,Potency,[14],inactive
CNC(=O)Oc1cccc2c1OC(C)(C)C2,Potency,[1],inactive
same,Potency,[2],inactive
same,Potency,[3],inactive and 24.3 µM (active)
same,Potency,[4],inactive
same,Potency,[5],inactive
same,Potency,[7],inactive
same,activity change,[8]; at 70.3 µM (top of the series),1.41% (inactive)
same,activity change,[8]; at 95 µM (top of the series),1.74% (inactive)
same,Potency,[9],inactive
same,Potency,[10],inactive
same,Potency,[15],inactive
same,Potency,[16],inactive
same,Potency,[11],inactive
same,Potency,[17],inactive
same,Potency,[12],inactive
same,Potency,[18],inactive
same,Potency,[20],inactive and 24.3 µM (active)
same,Potency,[19],inactive
same,Potency,[13],inactive
same,Potency,[14],inactive
